In PubChem BioAssay AID1159580 (chemical genetic matrix, 2015):
Values joined by “and” are separate entries in the source; they are usually repeats but may differ in a detail not shown here. Equal values may be shown once. Out of some 5,500 compounds screened, about 2,000 (36%) were called active. Inconclusive results (about 18%) are left out. No stated cut-off is given here; in the data, active means normalized growth mostly below about 0.91 (no sharp cut-off); inconclusive means no clear call, values can overlap the other calls; inactive means mostly above about 0.92. Some of the results follow.

Test: chemical genetic growth profiling, strain panel (AID 1159580);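 further: tested at 20 µM; growth read once vehicle control cultures reached saturation at 30 °C; 1 = growth at the plate median or of vehicle wells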
Conditions: S. cerevisiae deletion strains, growth OD

Measured: normalized growth

CC1CCc2cc(F)cc3c(=O)c(C(=O)O)cn1c23 (configuration not stated)
inactive: locus YAL013W, strain DEP1, stronger effect = lower value 0.985 | locus YAL021C, strain ccr4, stronger effect = lower value 0.967 | locus YAL026C, strain drs2, stronger effect = lower value 0.981 | locus YAL030W, strain snc1, stronger effect = lower value 0.989 | locus YBL061C, strain skt5, stronger effect = lower value 0.985 | locus YBR009C, strain hhf1, stronger effect = lower value 0.987 | locus YBR021W, strain FUR4, stronger effect = lower value 0.943 | locus YBR023C, strain chs3, stronger effect = lower value 0.975 | locus YBR171W, strain sec66, stronger effect = lower value 0.979 | locus YBR229C, strain ROT2, stronger effect = lower value 0.98 | locus YBR231C, strain swc5, stronger effect = lower value 0.997 | locus YBR279W, strain paf1, stronger effect = lower value 0.985 | locus YCL011C, strain gbp2, stronger effect = lower value 0.988 | locus YCL016C, strain dcc1, stronger effect = lower value 0.977 | locus YCL029C, strain bik1, stronger effect = lower value 0.925 | locus YCL061C, strain MRC1, stronger effect = lower value 0.989 | locus YCL069W, strain vba3, stronger effect = lower value 0.992 | locus YCR088W, strain abp1, stronger effect = lower value 0.999 | locus YDL005C, strain med2, stronger effect = lower value 0.995 | locus YDL035C, strain GPR1, stronger effect = lower value 1 | locus YDL040C, strain nat1, stronger effect = lower value 0.999 | locus YDL074C, strain BRE1, stronger effect = lower value 0.972 | locus YDL101C, strain DUN1, stronger effect = lower value 0.974 | locus YDL134C, strain PPH21, stronger effect = lower value 0.975 | locus YDL185W, strain tfp1, stronger effect = lower value 0.981 | locus YDL192W, strain arf1, stronger effect = lower value 0.967 | locus YDR001C, strain nth1, stronger effect = lower value 0.992 | locus YDR069C, strain doa4, stronger effect = lower value 1 | locus YDR101C, strain arx1, stronger effect = lower value 0.962 | locus YDR137W, strain rgp1, stronger effect = lower value 0.942 | locus YDR150W, strain NUM1, stronger effect = lower value 0.981 | locus YDR159W, strain sac3, stronger effect = lower value 1.01 | locus YDR162C, strain NBP2, stronger effect = lower value 0.991 | locus YDR195W, strain ref2 0.99 | locus YDR297W, strain sur2, stronger effect = lower value 0.997 | locus YDR318W, strain mcm21, stronger effect = lower value 0.97 | locus YDR334W, strain swr1, stronger effect = lower value 0.986 | locus YDR335W, strain msn5, stronger effect = lower value 0.991 | locus YDR388W, stronger effect = lower value 0.952 | locus YDR392W, strain spt3, stronger effect = lower value 0.941 | locus YDR502C, strain sam2, stronger effect = lower value 0.984 | locus YEL003W, strain gim4, stronger effect = lower value 1 | locus YEL037C, strain rad23, stronger effect = lower value 0.993 | locus YEL061C, strain CIN8 (second series), stronger effect = lower value 0.993 | locus YEL061C, strain CIN8, stronger effect = lower value 0.985 | locus YER015W, strain faa2, stronger effect = lower value 0.982 | locus YER016W, strain bim1, stronger effect = lower value 1 | locus YER110C, stronger effect = lower value 0.976 | locus YER111C, strain swi4, stronger effect = lower value 0.984 | locus YER155C, strain BEM2 (second series), stronger effect = lower value 0.994 | locus YER155C, strain BEM2, stronger effect = lower value 0.975 | locus YER167W, strain BCK2, stronger effect = lower value 0.988 | locus YFR010W, strain ubp6, stronger effect = lower value 0.984 | locus YGL078C, strain dbp3, stronger effect = lower value 0.969 | locus YGL086W, strain mad1, stronger effect = lower value 0.987 | locus YGL167C, strain pmr1, stronger effect = lower value 0.993 | locus YGL173C, strain kem1, stronger effect = lower value 0.991 | locus YGL227W, strain vid30, stronger effect = lower value 0.985 | locus YGL240W, strain doc1, stronger effect = lower value 0.991 | locus YGL248W, strain PDE1, stronger effect = lower value 0.984 | locus YGL253W, strain hxk2, stronger effect = lower value 0.995 | locus YGR078C, strain PAC10, stronger effect = lower value 0.974 | locus YGR135W, strain pre9, stronger effect = lower value 0.974 | locus YGR229C, strain SMI1, stronger effect = lower value 1.01 | locus YGR252W, strain gcn5, stronger effect = lower value 1.04 | locus YHR013C, strain ard1, stronger effect = lower value 0.965 | locus YHR027C, strain rpn1, stronger effect = lower value 0.985 | locus YHR030C, strain SLT2, stronger effect = lower value 0.982 and 0.978 | locus YHR079C, strain IRE1 (second series), stronger effect = lower value 0.955 | locus YHR079C, strain IRE1, stronger effect = lower value 0.988 | locus YHR094C, strain hxt1, stronger effect = lower value 0.983 | locus YHR129C, strain ARP1, stronger effect = lower value 0.977 | locus YHR142W, strain chs7, stronger effect = lower value 0.981 | locus YHR200W, strain rpn10, stronger effect = lower value 0.969 | locus YIL066C, strain RNR3, stronger effect = lower value 0.974 | locus YIL073C, strain SPO22, stronger effect = lower value 0.991 | locus YIL125W, strain kgd1, stronger effect = lower value 0.985 | locus YIR030C, strain dcg1, stronger effect = lower value 0.972 | locus YJL092W, strain hpr5, stronger effect = lower value 0.988 | locus YJL095W, strain BCK1 (second series), stronger effect = lower value 0.989 | locus YJL095W, strain BCK1, stronger effect = lower value 0.948 and 0.982 | locus YJL115W, strain asf1, stronger effect = lower value 0.983 | locus YJL129C, strain trk1, stronger effect = lower value 1 | locus YJL134W, strain LCB3, stronger effect = lower value 0.984 | locus YJL154C, strain vps35, stronger effect = lower value 0.991 | locus YJL164C, strain tpk1, stronger effect = lower value 0.988 | locus YJL166W, strain qcr8, stronger effect = lower value 0.981 | locus YJL168C, strain set2, stronger effect = lower value 0.967 | locus YJL187C, strain SWE1 (second series), stronger effect = lower value 0.954 | locus YJL187C, strain SWE1, stronger effect = lower value 0.989 | locus YJR043C, strain POL32, stronger effect = lower value 0.979 | locus YJR066W, strain TOR1, stronger effect = lower value 0.897
